Assay results reported in the supplement of paper PMC7411640.
Where a name gives a salt, the structure may show the parent alone.

tested on: MDA-MB-468; assay: phospho-S6 immunofluorescence (DAPI-normalised), per-plate z-score; higher = higher phospho-S6 signal (less pathway suppression); conditions: co-treatment: lapatinib 1 uM; 24 h
Description: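 GPCR-targeted compound library (MedChemExpress HY-L006) tested on MDA-MB-468 PTEN-null TNBC cells in 384-well plates at 0.1, 1 or 10 uM, combined with vehicle, GDC0941 450 nM or lapatinib 1 uM, for 24 h. Phospho-S6 (S240/244) immunofluorescence normalised to DAPI and expressed as a per-plate z-score; values are the mean of biological triplicates.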

SMILES	phospho-S6 immunofluorescence (z-score)
CN(C)CCC=C1c2ccccc2C=Cc2ccccc21 [Cyclobenzaprine (hydrochloride)] (compound 10 µM)	-0.8
Cn1c(SCC(=O)N2CCC[C@H]2C(=O)Nc2ccccc2-c2ccccc2)nc2ccccc21 (compound 10 µM)	1.59
COc1cc(C(C)=O)ccc1OCCCN1CCC(c2noc3cc(F)ccc23)CC1 [Iloperidone] (compound 10 µM)	-0.23
Nc1nc(N)nc(-c2cc(Cl)ccc2Cl)n1 [Irsogladine] (compound 10 µM)	0.22
Cc1ccccc1N1CCN(CCc2nnc3n2CCCC3)CC1 [Dapiprazole (hydrochloride)] (compound 10 µM)	-0.49
CCc1cc2c(cc1CC)CC(NC[C@H](O)c1ccc(O)c3[nH]c(=O)ccc13)C2 [Indacaterol (maleate)] (compound 10 µM)	-1.41
CNCC(O)c1ccc(O)c(O)c1 (racemic) [DL-Epinephrine] (compound 10 µM)	5.47
Cc1cc(NC(=O)NCCN2CCC(O)(Cc3ccccc3)CC2)c2ccccc2n1 [Palosuran] (compound 10 µM)	-2.21
CCCCc1oc2ccc(NS(C)(=O)=O)cc2c1C(=O)c1ccc(OCCCN(CCCC)CCCC)cc1 [Dronedarone] (compound 10 µM)	-8.99
CC[C@H](C)[C@H](NC(=O)[C@H](Cc1ccc(O)cc1)NC(=O)[C@@H]1CCCN1C(=O)[C@@H](NC(=O)[C@@H](N)CCCCN)[C@@H](C)CC)C(=O)N[C@@H](CC(C)C)C(=O)O [Neuromedin N] (compound 10 µM)	-0.01
